Rows were chosen to be rich in hits. Some 2.8% of all compounds tested hit in one or more screens of this group.
pPAFAH inh: inhibitors of human plasma PAF acetylhydrolase (pPAFAH); Q13093; recombinant pPAFAH, FP-rhodamine probe fluorescence polarization; inhibition, % at 3.39 µM; 1.5% of 330,000 active;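 active = inhibition above the mean inhibition across the screen plus 3 SD, cut at about 25% in these data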;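 note: inhibitors block binding of the rhodamine activity-based probe so polarization drops; 0% = enzyme with DMSO and 100% = wells lacking pPAFAH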
PAFAH2 inh: inhibitors of human PAFAH2 | Q99487 | recombinant PAFAH2, FP-rhodamine activity probe, fluorescence polarization | inhibition, % at 3.39 µM | 0.99% of 340,000 active | AID 492956;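 active = inhibition above the mean over all tested compounds plus 3 SD, cut at about 30% in these data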;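 note: inhibitors block probe labeling of enzyme so polarization drops; 0% = enzyme with DMSO and 100% = wells lacking PAFAH2 protein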
HTRA1 inh: blocks human HTRA1 serine peptidase; Q92743; recombinant HTRA1, FP-rhodamine activity-based probe, fluorescence polarization; inhibition, % at 5.96 µM; 0.5% of 340,000 active; AID 504803; in the data active = inhibition above about 36%;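 note: 0% = enzyme with DMSO and 100% = wells lacking enzyme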
Target sequence (Q92743 whole entry, looked up): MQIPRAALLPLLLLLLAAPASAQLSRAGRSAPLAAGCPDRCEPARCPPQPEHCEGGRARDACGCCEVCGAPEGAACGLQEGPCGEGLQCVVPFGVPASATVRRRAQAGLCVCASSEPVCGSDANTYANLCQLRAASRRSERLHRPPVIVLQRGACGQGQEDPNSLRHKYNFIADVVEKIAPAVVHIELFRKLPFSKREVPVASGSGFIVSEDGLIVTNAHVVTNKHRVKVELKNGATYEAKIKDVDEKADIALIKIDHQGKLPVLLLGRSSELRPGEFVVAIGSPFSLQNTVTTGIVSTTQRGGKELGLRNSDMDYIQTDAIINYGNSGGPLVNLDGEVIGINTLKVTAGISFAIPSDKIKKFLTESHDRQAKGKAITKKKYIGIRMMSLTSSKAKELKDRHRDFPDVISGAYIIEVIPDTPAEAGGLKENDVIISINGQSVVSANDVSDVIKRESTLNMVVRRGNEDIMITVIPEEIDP
DAGLB inh: diacylglycerol lipase beta (human) inhibition; Q8NCG7; HEK293T DAGLB membrane lysate, EnzChek fluorogenic substrate; inhibition, % at 5.17 µM; 0.059% of 340,000 active; in the data active = inhibition above about 34%;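 note: 0% = enzyme with vehicle and 100% = wells lacking enzyme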
PAFAH1B3 FP inh: inhibitors of human PAFAH1B3. Q15102. recombinant PAFAH1B3, FP-rhodamine probe, fluorescence polarization. inhibition, % at 3.39 µM. 0.28% of 340,000 active. AID 492972;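 active = inhibition above the screen-wide average of all tested compounds plus 3 SD, cut at about 25% in these data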;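 note: 0% = enzyme with DMSO only and 100% = wells lacking PAFAH1B3 protein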
PAFAH1B2 inh: blocks human PAF acetylhydrolase 1b catalytic subunit 2 | inhibition, % at 3.39 µM | P68402 | 1.2% of 340,000 active | AID 492953 | recombinant PAFAH1B2, FP-rhodamine activity probe, fluorescence polarization;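 active = inhibition above the mean of all tested compounds plus 3 SD, cut at about 24% in these data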;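 note: 0% = enzyme with DMSO and 100% = wells lacking PAFAH1B2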
The depositor's hits bear a star; nt = no result shown.

SMILES | pPAFAH inh | PAFAH2 inh | HTRA1 inh | DAGLB inh | PAFAH1B3 FP inh | PAFAH1B2 inh
CCOc1ccc(NS(=O)(=O)c2cc(C(=O)N3CCCC3)ccc2Cl)cc1 | 2 | -1 | 1 | 1 | 1 | 1
Cc1[nH]n(-c2ncc(-c3ccc(Cl)cc3)s2)c(=O)c1C(c1ccc(Cl)cc1)C(C#N)C#N (stereo not drawn) | 29* | 25 | 18 | 16 | 13 | 7
COCCn1c(C)cc(C(=O)COC(=O)c2ccc3c(c2)NC(=O)CS3)c1C | 5 | 3 | -6 | 2 | 6 | 3
O=C(NNC(=O)c1cccc(-n2cccc2)c1)c1ccccc1 | 1 | -1 | 4 | 0 | -1 | 1
COc1ccc(-c2csc(Nc3ccc(S(=O)(=O)Nc4cc(C)on4)cc3)n2)cc1 | 27* | 18 | -7 | 4 | -2 | 5
CC1CC(C)CN(C(=O)c2cc(S(=O)(=O)N3CCCCC3)ccc2Cl)C1 (stereo not drawn) | -1 | -2 | -6 | -8 | 1 | 10
CC1CCN(S(=O)(=O)c2ccc(NC(=O)CSc3nnnn3C)cc2)CC1 | 2 | -4 | -6 | -2 | 0 | 42*
CCC1CCC/C1=N\NC(=O)c1cc(C)[nH]n1 (stereo not drawn) | 34* | 6 | 2 | -2 | 12 | 3
Cc1ccc(C(C(=O)NC(C)(C)C)N(Cc2ccccc2)C(=O)c2snc(C(N)=O)c2N)o1 (stereo not drawn) | 1 | -4 | -8 | 0 | 2 | 3
COc1ccc(-n2nc(C(=O)NCC(=O)NCCN(C)C)c3ccccc3c2=O)cc1 | 2 | 1 | -1 | -1 | -4 | 11
O=C(c1cccc(S(=O)(=O)N2CCOCC2)c1)N(Cc1ccco1)Cc1cccs1 | 2 | 0 | -2 | 1 | 3 | 1
CCCn1nnc(NC(=O)Cc2ccc(Cl)cc2)n1 | 1 | 2 | -6 | 2 | 7 | 27*
CCCN(C(=O)c1cc(Cl)nc2ccccc12)c1c(N)n(Cc2ccccc2)c(=O)[nH]c1=O | 0 | 1 | 0 | 10 | -8 | 0
COc1ccc(C)cc1NC(=O)C/C(C)=N/NC(=O)Cc1cccc2ccccc12 | -10 | -2 | -25 | -2 | 4 | 6
COc1ccc(CNC(=O)Cc2ccc(NC(=O)C3=C(C)OCCS3)cc2)cc1 | 24 | 2 | 2 | 1 | -2 | -3
COc1ccc(CNC(=O)CSc2nc3ccc(C)cc3[nH]2)cc1 | 10 | -8 | 0 | -1 | -3 | 29*
O=C(NCc1ccccc1)C1(c2cccc(F)c2)CCCC1 | -5 | 10 | -11 | -1 | 7 | 26*
O=C1C=C(N2CCOCC2)c2ccccc2C1=O | 9 | 47* | 21 | -8 | 77* | 21
O=C1NC(c2ccccc2Cl)Nc2ccccc21 (stereo not drawn) | 9 | -2 | 5 | 0 | 1 | 7
CC1CCCC(C)N1C(=O)COC(=O)/C=C/c1ccc(Br)o1 (stereo not drawn) | 14 | 13 | 5 | 0 | 4 | 8
Cc1c(NC(=O)CC(=O)Nc2c(C)n(C)n(-c3ccccc3)c2=O)c(=O)n(-c2ccccc2)n1C | 3 | 4 | 3 | -1 | 3 | 5
CCCc1nc2c(=O)n(C)c(=O)nc-2n(C)n1 | nt | 60* | 29 | -33 | 78* | 36*
COc1cccc(C2CC(=O)Nc3cc4c(cc32)CCC4)c1 (stereo not drawn) | 32* | -1 | -27 | -4 | 4 | 0
CC(C)(C)SCCNS(=O)(=O)c1ccc(Cl)cc1 | 31* | nt | nt | nt | nt | nt
CCCCCCCCNc1ccccc1S(=O)(=O)NCc1ccccc1 | 2 | 1 | -38 | -12 | 6 | 2
SMILES | pPAFAH inh | PAFAH2 inh | HTRA1 inh | DAGLB inh | PAFAH1B3 FP inh | PAFAH1B2 inh
COC(=O)[C@H](CC(C)C)NC(=O)Cn1cnc2c(SC)nc(N)nc21 | 2 | -8 | 2 | -6 | -2 | 8
O=C(N/N=C/c1cc([N+](=O)[O-])ccc1O)C1C2CCCCC21 (stereo not drawn) | 4 | nt | nt | nt | nt | nt
COc1ccc(/C(N)=N/OC(=O)CSc2ccccc2)cc1 | 5 | 8 | -18 | -13 | 9 | 29*
O=C(NCCO)C(=O)NCC1OCCCN1S(=O)(=O)c1ccc2c(c1)OCCO2 (stereo not drawn) | 4 | 4 | -3 | 0 | 0 | 1
CC12C(=O)N(c3ccc(C(=O)N4CCOCC4)cc3)C(=O)C1C1c3ccccc3C2c2ccccc21 (stereo not drawn) | 6 | nt | nt | nt | nt | nt
CC(CCc1ccccc1)NS(=O)(=O)c1ccccc1 (stereo not drawn) | 16 | 4 | -10 | -10 | 8 | 33*
CC(=O)NC(C(=O)N1CCC(c2nc3ccccc3s2)CC1)C(C)C (stereo not drawn) | -2 | -6 | 3 | 1 | 0 | 4
O=C(c1cc([N+](=O)[O-])ccc1N1CCN(S(=O)(=O)c2ccc(Cl)c(Cl)c2)CC1)N1CCOCC1 | 1 | 5 | 2 | 0 | -3 | 37*
N=C1/C(=C/c2ccc(OCc3ccccc3F)cc2)C(=O)N=C2SC(CC(=O)N3CCOCC3)=NN12 | 12 | 5 | -2 | -2 | -1 | 10
Cc1cccc(NS(=O)(=O)c2ccc(C)c(C(=O)NCc3ccccn3)c2)c1 | nt | 3 | -4 | 4 | 2 | 1
O=C(C1CCCCC1)N1CCN(S(=O)(=O)c2ccc(Cl)cc2)CC1 | 4 | -4 | 0 | -1 | 2 | 27*
Cc1ccc(S(=O)(=O)N2[C@@H](c3ccc(F)cc3)C(C(=O)O)=CC[C@H]2c2cccs2)cc1 | 6 | 0 | -9 | 4 | -8 | 30*
O=C(O)c1cc(-c2cccc(Cl)c2)nc2nc(N3CCCCC3)sc12 | 0 | 12 | -28 | 7 | 27* | 82*
CCN(CC)S(=O)(=O)c1ccc2c(c1)nc(CCC(=O)O)n2C | 3 | -1 | -1 | -1 | -2 | -5
O=C(O)c1ccc2oc(=O)c(S(=O)(=O)c3ccc(F)cc3)cc2c1 | -2 | 45* | 3 | -1 | -3 | 32*
COc1ccc(C(=O)C2=NN(C(C)=O)CC2c2ccco2)cc1 (stereo not drawn) | 3 | -8 | -7 | 2 | 7 | -4
CN(CCc1ccccc1)C(=O)c1ccc(NC(=O)Cc2ccc(NC(=O)C3CCCN(C(=O)CCc4ccccc4)C3)cc2)cc1 (stereo not drawn) | nt | -8 | -38 | -2 | -10 | -2
COC(=O)c1sccc1NC(=O)CSc1ccc(Cl)cc1 | 8 | -6 | -20 | -12 | -12 | 29*
CCOC(=O)c1nc(C)n(-c2cc(OC)c(Cl)cc2Cl)n1 | 7 | 4 | 2 | -1 | 4 | 4
CCCCC1OC23CCCCC2C(C#N)(C#N)C1(C#N)C(=N)O3 (stereo not drawn) | 17 | 41* | 17 | -1 | 36* | 30*
Cc1oc2c(cc(NS(=O)(=O)c3ccc(F)cc3)c3ccccc32)c1C(=O)O | 20 | 6 | 7 | 6 | 3 | 3
O=C(COC(=O)/C=C/c1ccc(F)cc1)Nc1cc(C(F)(F)F)ccc1N1CCOCC1 | 13 | -1 | 4 | 0 | 2 | 1

Bioassay records from PubChem BioAssay.
